Screens (PubChem)
Most compounds without a hit are left out; they make up all but 4.5% or so of the library.
SKOV3 invasion = inhibitors of ovarian cancer cell adhesion and invasion in omental model; actives 0.1% (n = 46,000); Potency, µM (highest dose often 45.8 µM), without a hit: at the top dose activity change, negative = inhibition, most hits filed as inhibitors; AID 1963576; SKOV3ip1-GFP adhesion/invasion on 3D omental model, fluorescence;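 further: potency means the concentration at half of the fitted maximal effect; plate controls were DMSO wells for no effect and tomatine positive control wells for full effect; nearly all actives have a fitted effect of over 65% in size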
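qHTS, 4-pt dose (0.36-46 umol/L); SKOV3ip1-GFP, 1,200 cells/well, no FBS; primary omental fibroblast/mesothelial co-culture 48 h pre-grown; 2 h RT + 16 h 37 C; PBS wash, 4% PFA; GFP count 488/509 nm.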
HTT promoter inh = inhibits huntingtin promoter activity; HEK293 HTT promoter firefly luciferase reporter, 24 h; Potency, µM (top dose mostly 57.5 µM), inactives show top-dose activity change, negative = inhibition, most hits filed as inhibitors; actives 0.93% (n = 48,000); AID 1508623; further: potency means the concentration at half of the fitted maximal effect; nearly all actives have a fitted effect of over 50% in size
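HEK293 Fluc reporter, 2,500 cells/well, 24 h pre-culture; cpds up to 57.5 uM final, 24 h 37 degrees C; Dual-Glo, 10 min RT; normalized vehicle = 0%, zero RLU = -100%.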
NTMT1 inh = inhibitors of human N-terminal methyltransferase NTMT1; AID 1645870; Q9BV86; Potency, µM (highest dose often 114 µM), inactives show at the top dose activity change, negative = inhibition, most hits filed as inhibitors; actives 2.5% (n = 59,000); NTMT1 MTase-Glo SAH luminescence, purified enzyme;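 further: potency means the concentration at half of the fitted maximal effect; plate controls were DMSO vehicle for no effect and no enzyme for full effect; nearly all actives have a fitted effect of over 65% in size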
Target sequence (Q9BV86 whole entry, looked up): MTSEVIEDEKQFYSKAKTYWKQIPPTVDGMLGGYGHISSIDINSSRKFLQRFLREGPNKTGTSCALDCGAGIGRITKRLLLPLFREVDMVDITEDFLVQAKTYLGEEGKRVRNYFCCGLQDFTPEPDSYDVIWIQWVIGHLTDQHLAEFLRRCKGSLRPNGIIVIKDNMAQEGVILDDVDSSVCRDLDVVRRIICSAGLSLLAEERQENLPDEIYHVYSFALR
DRV1 agonist = agonists of human resolvin D1 receptor DRV1 (GPR32). O75388. CHO-K1 GPR32 beta-arrestin PathHunter luminescence, 90 min; zero percent set by DMSO-only wells. activation, % at 76.9 µM. actives 2.5% (n = 48,000). AID 1346428;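 active means activation of at least 60% and not above a set upper limit, about 1 call in 100 departs from these limits; inconclusive means activation of 40% to 60%, or above that upper limit; inactive means activation under 40%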; further: 0% is about no effect
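Cells are plated overnight, treated with compounds in DMSO for 90 minutes at 37 °C, and developed with PathHunter detection reagent for 1 hour before luminescence is read; signal reflects beta-arrestin binding to GPR32 in engineered CHO-K1 cells.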
HTT-AS promoter = activators of huntingtin-antisense promoter activity | Potency, µM (titrated, usually from 57.5 µM), without a hit: at the highest dose activity change, positive = activation, hits mostly activators | actives 0.24% (n = 48,000) | HEK293 HTT-AS promoter firefly luciferase reporter, 24 h; response scale: percent change from vehicle, -100% = no light; further: potency means the concentration at half of the fitted maximal effect; nearly all actives have a fitted effect of over 55% in size
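HEK293 cells carrying firefly luciferase reporters were seeded at 2,500 per well in Opti-MEM and cultured for 24 h. They were then treated with compounds at up to 57.5 uM final for 24 h at 37 degrees C before Dual-Glo luminescence readout.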
DYRK1A inh = inhibitors of human DYRK1A kinase. shares compounds with NTMT1 inh. recombinant DYRK1A, Kinase-Glo ATP depletion luminescence. Potency, µM (titrated, usually from 76.9 µM), for the others: top-dose activity change, negative = inhibition, most hits filed as inhibitors. actives 80% (n = 100)
Sfp qHTS opt = Sfp PPTase inhibition, chemistry optimization; shares compounds with NTMT1 inh; purified Sfp PPTase enzyme activity, qHTS; Potency, µM (titrated, usually from 114 µM), for inactives: at the highest dose activity change, negative = inhibition, most hits filed as inhibitors; actives 78% (n = 230)
Bsub HM489 growth = reduces growth of B. subtilis HM489 strain; shares compounds with NTMT1 inh; B. subtilis HM489 (acpS-) growth, BacTiter-Glo, 5 h; Potency, µM (top dose mostly 114 µM), for the others: top-dose activity change, negative = inhibition, most hits filed as inhibitors; actives 50% (n = 220); AID 540353
Sfp gel opt = inhibitors of Bacillus subtilis Sfp PPTase, gel-based followup; shares compounds with NTMT1 inh; purified Sfp PPTase, gel-based product detection; Potency, µM (highest dose often 250 µM), for inactives: at the highest dose activity change, negative = inhibition, hits mostly inhibitors; actives 54% (n = 220)
Sfp inh gel = inhibits B. subtilis Sfp PPTase in gel-based assay; actives 90% (n = 45); shares compounds with NTMT1 inh; AID 602362; purified Sfp PPTase, gel-based product detection; Potency, µM (titrated, usually from 250 µM), for the others: at the highest dose activity change, negative = inhibition, most hits filed as inhibitors
Sfp inh SAR2 = Sfp phosphopantetheinyl transferase inhibition, SAR round 2; shares compounds with NTMT1 inh; purified Sfp enzyme, PPTase activity, qHTS; Potency, µM (highest dose often 57.1 µM), inactives show at the top dose activity change, negative = inhibition, hits mostly inhibitors; actives 87% (n = 230)
hGST ctr = counter-screen for Sfp PPTase inhibitors: hGST A1-1 inhibition; shares compounds with NTMT1 inh; hGST A1-1 enzyme activity counter-screen, qHTS; Potency, µM (series often up to 114 µM), without a hit: top-dose activity change, negative = inhibition, most hits filed as inhibitors; 55 tested, under 10 active; AID 602391
HSD17B4 counter = inhibits human HSD17B4, off-target for HPGD inhibitors | shares compounds with NTMT1 inh | purified HSD17B4, estradiol/NAD+, NADH fluorescence | Potency, µM (series often up to 57.1 µM), inactives show at the highest dose activity change, negative = inhibition, most hits filed as inhibitors | actives 10% (n = 230)
ALDH1A1 inh = inhibits human ALDH1A1, off-target for HPGD inhibitors; AID 743195; recombinant ALDH1A1, NADH fluorescence, propionaldehyde/NAD+; actives 93% (n = 230); Potency, µM (highest dose often 57.1 µM), without a hit: top-dose activity change, negative = inhibition, hits mostly inhibitors; shares compounds with NTMT1 inh
Target sequence (P00352 whole entry, looked up): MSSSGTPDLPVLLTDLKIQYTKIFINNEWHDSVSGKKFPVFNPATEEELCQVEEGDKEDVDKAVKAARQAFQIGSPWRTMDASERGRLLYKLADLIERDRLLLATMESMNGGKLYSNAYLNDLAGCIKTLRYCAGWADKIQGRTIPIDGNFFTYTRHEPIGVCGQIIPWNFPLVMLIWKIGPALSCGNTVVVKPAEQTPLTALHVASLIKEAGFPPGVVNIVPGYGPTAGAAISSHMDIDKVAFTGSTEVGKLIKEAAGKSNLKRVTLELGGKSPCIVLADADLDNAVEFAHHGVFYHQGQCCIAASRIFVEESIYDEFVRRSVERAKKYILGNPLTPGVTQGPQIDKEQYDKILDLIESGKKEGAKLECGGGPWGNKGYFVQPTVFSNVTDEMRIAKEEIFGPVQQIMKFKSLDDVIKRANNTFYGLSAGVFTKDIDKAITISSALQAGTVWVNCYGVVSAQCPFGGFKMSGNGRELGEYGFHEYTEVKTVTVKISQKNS
NNMT counter = counter-screen for NTMT1 inhibitors: human NNMT inhibition. actives 10% (n = 120). NNMT MTase-Glo luminescence, SAH detection. AID 1645878. Potency, µM (titrated, usually from 57.1 µM), for inactives: at the top dose activity, negative = inhibition, hits mostly inhibitors. shares compounds with NTMT1 inh
Starred values were filed as active, the others as inactive; i = inactive; ? = inconclusive; . = no result shown; ! = repeats disagree; [ ] = remark or other dose. Unless noted, the call rests on the fitted dose curve; in most records, active means well fitted curve in the direction sought with a large enough effect; inconclusive means small, poorly fitted or top-dose-only effect, or another doubt; inactive means no such curve, though single readings can be large; an effect the other way counts as inactive or inconclusive.

SMILES	SKOV3 invasion	HTT promoter inh	NTMT1 inh	DRV1 agonist	HTT-AS promoter	others
FC(F)(F)c1cccc(N2CCN(C(=S)Nc3nccc4ccccc34)CC2)c1	.	.	?	.	.	Sfp qHTS opt=1.9µM*;Bsub HM489 growth=2.6µM*;Sfp gel opt=7.9µM*;Sfp inh gel=1.3µM*;Sfp inh SAR2=1.4µM*;hGST ctr=-10%;HSD17B4 counter=27µM*;ALDH1A1 inh=17µM*
O=C(NCCc1ccccc1)C1CCC(CNS(=O)(=O)c2ccccc2)CC1 (stereo not given)	-6%	2%	4%	-13	-1%
CC(NC(=O)CCNS(=O)(=O)c1cccc2nsnc12)c1ccccc1 (stereo not given)	i	-3%	-9%	11	-3%
CCCCc1ccc(NC(=O)COc2cccc3c(=O)n(C)ccc23)cc1	-3%	?	1%	60*	-42%
COc1ccc(C2CC(=O)c3c([nH]c(C(=O)OC4CCCC4)c3C)C2)cc1OC (stereo not given)	2%	-20%	0%	10	-24%
C=Cc1cc(O)cc2nc(-c3ccc(O)c(F)c3)oc12	.	.	13µM*	.	.	NNMT counter=?
Cc1nn(CCC(=O)Nc2cccc(C#N)c2)c(C)c1S(=O)(=O)N1CCC(C)CC1	i	?	-3%	-1	-25%
COc1ccc(CC(=O)Nc2ccc3nc(Nc4ccc(OC)cc4)cc(C)c3c2)cc1	i	?	11%	12	-41%
COc1ccc(-n2cc(-c3ccccc3)c3c(NCc4cccc(Cl)c4)ncnc32)cc1	4%	?	-1%	-30	-14%
COc1ccccc1S(=O)(=O)Cc1ccc(C(=O)NCc2ccc(Cl)cc2)o1	1%	?	-3%	98*	-28%
COCCNC(=O)c1ccc2c(c1)N(Cc1ccc(C(F)(F)F)cc1)C(=O)c1ccccc1S2	i	?	-3%	17	-43%
Cc1ccc(-c2onc(C)c2C)cc1S(=O)(=O)NCc1cccs1	i	?	?	-10	-46%
S=C(Nc1cc(Cl)ccn1)N1CCN(c2cc(Cl)cc(Cl)c2)CC1	.	.	.	.	.	Sfp qHTS opt=37µM*;Bsub HM489 growth=11µM*;Sfp gel opt=-59%;Sfp inh SAR2=18µM*;HSD17B4 counter=12%;ALDH1A1 inh=27µM*
COC(=O)c1ccnc(NC(=S)N2CCN(c3cccc(C(F)(F)F)c3)CC2)c1	.	.	.	.	.	Sfp qHTS opt=26µM*;Bsub HM489 growth=17µM*;Sfp gel opt=40µM*;Sfp inh SAR2=11µM*;HSD17B4 counter=17µM*;ALDH1A1 inh=12µM*
Cc1cccc(-c2nc(CSCC(=O)N3CCN(c4ccccc4)CC3)c(C)o2)c1	i	?	-4%	-1	-30%
C=CCc1ccccc1OCC(O)CNC(C)C (stereo not given)	.	1%	15%[57.5 µM]	-5	-10%
Cc1cc(-c2nnc3n2CCCCC3)c(C)n1-c1ccc(Cl)c(Cl)c1	.	.	19%	.	.	HSD17B4 counter=11%;ALDH1A1 inh=0.61µM*
CN(C)c1nc(NC2CCC(NCCc3ccc(Br)cc3OC(F)(F)F)CC2)nc2ccccc12 (stereo not given)	.	.	35µM*	.	.	NNMT counter=22µM*
Cc1ccc(NC(=O)CSCc2cnn(-c3ccccc3)c2-n2cccc2)c(C)c1	-36%	?	4%	-13	-40%
COc1cc(NC(=O)CSc2nnc(C)n3c2cc2oc(C)cc23)cc(OC)c1	-11%	-3%	1%	-7	-8%
Cn1cnc(CCNc2ncnc3ccc(-c4ccc5c(c4)OCO5)cc23)c1	.	.	12%	.	.	DYRK1A inh=1.5µM*
COc1ccc(-c2cc(C(F)(F)F)n3nc(C(=O)O)c(Cl)c3n2)cc1OC	2%	-6%	-1%	-34	-5%
O=c1onc2cnc3ccccc3n12	.	.	.	68*	.
C/C=C/C=C/C=C/C(=O)O[C@@H]1C=C2COC(=O)[C@]2(O)[C@@]2(C)CCCC(C)(C)[C@H]12	.	.	-15%[29.8 µM]	.	.	NNMT counter=-12%[28.6 µM]
O=C(O)c1ccc(-c2ccc3ncnc(NCCc4cnc[nH]4)c3c2)o1	.	.	-3%	.	.	DYRK1A inh=9.2µM*
Cc1nc(CN(C)c2ncnc3ccc(-c4ccc5c(c4)OCO5)cc23)cs1	.	.	7.9µM*	.	.	DYRK1A inh=0.041µM*
O=C(Cn1c(=O)oc2cc(S(=O)(=O)N3CCCCC3)ccc21)NCc1ccc(F)cc1	-2%	?	-2%	?	-49%
CNc1nc(Oc2ccc(=O)[nH]n2)nc(N2CCOCC2)n1	2%	-3%	10%	6	-6%
FC(F)(F)c1cccc(N2CCN(C(=S)Nc3ccc4ccccc4n3)CC2)c1	.	.	.	.	.	Sfp qHTS opt=5.9µM*;Bsub HM489 growth=?;Sfp gel opt=0.32µM*;Sfp inh SAR2=10µM*;HSD17B4 counter=-23%;ALDH1A1 inh=6.8µM*
